Where “and” joins values, the source holds several entries; their conditions need not be identical. Equal values may be shown once. In all, about 5,500 compounds went through this assay and about 2,000 (36%) were called active. Another 18% or so got no clear call; they are omitted. Cut-off read from the data, not from the text of the source: active = normalized growth mostly below about 0.91 (no sharp cut-off); inconclusive = no clear call, values can overlap the other calls; inactive = mostly above about 0.92. The list shows a part of the results.
Assay: chemical genetic growth profiling, strain panel (AID 1159580);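 note: tested at 20 µM; growth read once vehicle control cultures reached saturation at 30 °C; 1 = growth at the plate median or of vehicle wells; lower values mean less growth of the strain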
Conditions: S. cerevisiae deletion strains, growth OD

Measured: normalized growth

CC(=O)O[C@H]1C[C@@H](OC(C)=O)C(C)(C)C2CC(=O)[C@]3(C)C(CC[C@@]4(C)[C@H](C(=O)O)OC(=O)C5OC543)[C@]21C (stereo partly specified)
inactive: locus YAL021C, strain ccr4, stronger effect = lower value 0.96 | locus YAL026C, strain drs2, stronger effect = lower value 0.98 | locus YAL030W, strain snc1, stronger effect = lower value 1.02 | locus YBL061C, strain skt5, stronger effect = lower value 0.995 | locus YBR009C, strain hhf1, stronger effect = lower value 0.988 | locus YBR021W, strain FUR4, stronger effect = lower value 1.03 | locus YBR023C, strain chs3, stronger effect = lower value 1.01 | locus YBR171W, strain sec66, stronger effect = lower value 0.984 | locus YBR229C, strain ROT2, stronger effect = lower value 0.964 | locus YBR231C, strain swc5, stronger effect = lower value 0.988 | locus YBR279W, strain paf1, stronger effect = lower value 1.01 | locus YCL011C, strain gbp2, stronger effect = lower value 0.982 | locus YCL016C, strain dcc1, stronger effect = lower value 0.974 | locus YCL029C, strain bik1, stronger effect = lower value 0.979 | locus YCL061C, strain MRC1, stronger effect = lower value 0.987 | locus YCL069W, strain vba3, stronger effect = lower value 0.991 | locus YCR088W, strain abp1, stronger effect = lower value 1 | locus YDL005C, strain med2, stronger effect = lower value 0.966 | locus YDL035C, strain GPR1, stronger effect = lower value 0.977 | locus YDL040C, strain nat1, stronger effect = lower value 0.995 | locus YDL074C, strain BRE1, stronger effect = lower value 1.04 | locus YDL101C, strain DUN1, stronger effect = lower value 0.991 | locus YDL134C, strain PPH21, stronger effect = lower value 1.05 | locus YDL185W, strain tfp1, stronger effect = lower value 0.965 | locus YDL192W, strain arf1, stronger effect = lower value 0.968 | locus YDR001C, strain nth1, stronger effect = lower value 0.994 | locus YDR069C, strain doa4, stronger effect = lower value 0.994 | locus YDR101C, strain arx1, stronger effect = lower value 0.983 | locus YDR137W, strain rgp1, stronger effect = lower value 0.991 | locus YDR159W, strain sac3, stronger effect = lower value 1.03 | locus YDR162C, strain NBP2, stronger effect = lower value 1.01 | locus YDR195W, strain ref2 0.936 | locus YDR297W, strain sur2, stronger effect = lower value 0.993 | locus YDR318W, strain mcm21, stronger effect = lower value 0.987 | locus YDR334W, strain swr1, stronger effect = lower value 0.976 | locus YDR335W, strain msn5, stronger effect = lower value 0.987 | locus YDR388W, stronger effect = lower value 0.989 | locus YDR392W, strain spt3, stronger effect = lower value 1 | locus YDR502C, strain sam2, stronger effect = lower value 1.02 | locus YEL003W, strain gim4, stronger effect = lower value 0.994 | locus YEL037C, strain rad23, stronger effect = lower value 0.995 | locus YEL061C, strain CIN8 (second series), stronger effect = lower value 0.993 | locus YEL061C, strain CIN8, stronger effect = lower value 0.979 | locus YER015W, strain faa2, stronger effect = lower value 0.987 | locus YER016W, strain bim1, stronger effect = lower value 0.987 | locus YER110C, stronger effect = lower value 0.979 | locus YER111C, strain swi4, stronger effect = lower value 0.987 | locus YER155C, strain BEM2 (second series), stronger effect = lower value 0.992 | locus YER155C, strain BEM2, stronger effect = lower value 0.996 | locus YER167W, strain BCK2, stronger effect = lower value 0.988 | locus YFR010W, strain ubp6, stronger effect = lower value 1.02 | locus YGL078C, strain dbp3, stronger effect = lower value 1.02 | locus YGL086W, strain mad1, stronger effect = lower value 1 | locus YGL167C, strain pmr1, stronger effect = lower value 0.993 | locus YGL173C, strain kem1, stronger effect = lower value 0.997 | locus YGL227W, strain vid30, stronger effect = lower value 0.993 | locus YGL240W, strain doc1, stronger effect = lower value 0.974 | locus YGL248W, strain PDE1, stronger effect = lower value 1.01 | locus YGL253W, strain hxk2, stronger effect = lower value 0.988 | locus YGR135W, strain pre9, stronger effect = lower value 1.06 | locus YGR252W, strain gcn5, stronger effect = lower value 1.07 | locus YHR013C, strain ard1, stronger effect = lower value 0.97 | locus YHR027C, strain rpn1, stronger effect = lower value 0.988 | locus YHR030C, strain SLT2, stronger effect = lower value 0.981 and 1.01 | locus YHR079C, strain IRE1 (second series), stronger effect = lower value 0.983 | locus YHR079C, strain IRE1, stronger effect = lower value 1.03 | locus YHR094C, strain hxt1, stronger effect = lower value 0.992 | locus YHR129C, strain ARP1, stronger effect = lower value 0.987 | locus YHR142W, strain chs7, stronger effect = lower value 0.98 | locus YHR200W, strain rpn10, stronger effect = lower value 1.02 | locus YIL066C, strain RNR3, stronger effect = lower value 0.957 | locus YIL073C, strain SPO22, stronger effect = lower value 0.996 | locus YIL125W, strain kgd1, stronger effect = lower value 0.992 | locus YIR030C, strain dcg1, stronger effect = lower value 0.986 | locus YJL092W, strain hpr5, stronger effect = lower value 0.994 | locus YJL095W, strain BCK1 (second series), stronger effect = lower value 0.983 | locus YJL095W, strain BCK1, stronger effect = lower value 1.08 and 1.01 | locus YJL115W, strain asf1, stronger effect = lower value 0.978 | locus YJL129C, strain trk1, stronger effect = lower value 0.987 | locus YJL134W, strain LCB3, stronger effect = lower value 0.978 | locus YJL154C, strain vps35, stronger effect = lower value 0.978 | locus YJL164C, strain tpk1, stronger effect = lower value 1.02 | locus YJL166W, strain qcr8, stronger effect = lower value 0.977 | locus YJL168C, strain set2, stronger effect = lower value 0.996 | locus YJL187C, strain SWE1 (second series), stronger effect = lower value 1.01 | locus YJL187C, strain SWE1, stronger effect = lower value 0.984

From PubChem BioAssay AID1159580 (chemical genetic matrix, 2015)
